# Measurements as given in PubChem BioAssay (NCI).
# Compounds without any hit were thinned out: in the full panel of roughly 83,000, 20% have a hit.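 Treatment: one concentration, 48 hours, 96-well format. Scoring: percent growth, with anything below 10 considered active.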 Values without a mark were called inactive. Calls of active or inactive are those of the source.
# Columns and labels:
# Assay in all cases: NCI-60 one-dose screen, 48 h (100 = growth as untreated, 0 = no growth, -100 = all killed)
# Settings in all cases: 10 µM unless noted
# [1] = test system: NCI-H23 lung
# [2] = test system: NCI-H226 lung
# [3] = test system: HOP-62 NSCLC
# [4] = test system: NCI-H460 lung
# [5] = test system: HOP-92 NSCLC
# [6] = test system: NCI-H522 lung
# [7] = test system: A549/ATCC NSCLC
# [8] = test system: 786-0 renal
# [9] = test system: DU-145 prostate
# [10] = test system: K-562 leukemia
# [11] = test system: MALME-3M melanoma
# [12] = test system: MDA-MB-231 breast
# [13] = test system: RXF 393 renal
# [14] = test system: SF-268 CNS
# [15] = test system: SF-295 CNS
# [16] = test system: SF-539 CNS
# [17] = test system: UACC-257 melanoma
# [18] = test system: M14 melanoma
# [19] = test system: COLO 205 colon
# [20] = test system: NCI-H322M lung
Compound,growth [1],growth [2],growth [3],growth [4],growth [5],growth [6],growth [7],growth [8],growth [9],growth [10],growth [11],growth [12],growth [13],growth [14],growth [15],growth [16],growth [17],growth [18],growth [19],growth [20] [%]
CNC(=O)c1c(NC(=O)c2ccc(C(C)(C)C)cc2)sc2c1CCC(=O)C2,6.65% (active),-2.45% (active),17%,1.8% (active),-22.3% (active),-37% (active),15.8%,29.3%,27.7%,5.54% (active),-12.8% (active),-20.5% (active),-11.3% (active),14%,2.19% (active),-51.9% (active),16.8%,3.53% (active),,
COc1ccc(-n2nnc(C(=O)NCCc3c[nH]c4ccc(F)cc34)c2C)cc1,98.5%,97.9%,86.5%,100%,87.6%,76.1%,82%,99.6%,107%,,106%,97.8%,105%,97.3%,102%,103%,87.7%,,111%,
O=C1CCC(N2C(=O)c3cccc(NCCCC4CCN(CCNC(=O)c5cc6c(o5)C(=O)c5ccccc5C6=O)CC4)c3C2=O)C(=O)N1 (stereo not drawn),-59.6% (active),-69.2% (active),-52.9% (active),-71.1% (active),49%,-51.7% (active),-41.9% (active),-26.2% (active),-94.9% (active),2.99% (active),-99.2% (active),-25.2% (active),-52.9% (active),-32.7% (active),-95.2% (active),-99.1% (active),-85.5% (active),-83.2% (active),,
COC1=CC(c2ccc[nH]2)=N/C1=C\c1[nH]c(C)c(C(=O)OCCn2cc(CCC[C@@H]3Cc4cc(O)ccc4C4CC[C@]5(C)[C@@H](O)CC[C@H]5C43)nn2)c1C (stereo partly drawn),80.8%,85.7%,88.6%,53.3%,67.8%,92.1%,82.2%,62.5%,50.1%,51.9%,131%,,60.1%,69.9%,96.1%,64.2%,96.4%,,80.5%,
COC(=O)Nc1nc2ccc(C(=O)C3CC3)cc2[nH]1,33.8%,149%,38.1%,2.65% (active),53.5%,-37.6% (active),,29.2%,1.8% (active),-15.1% (active),63.2%,22.8%,4.26% (active),29.7%,-38.5% (active),-27.5% (active),27.5%,7.18% (active),-34.1% (active),50.9
CCOC(=O)c1sc(-c2ccc(OS(=O)(=O)c3ccc(C(C)(C)C)cc3)c(C=O)c2)nc1C,33.3%,48.5%,52%,41.7%,21.1%,22.1%,84.9%,47.2%,43.8%,16.1%,45.1%,53.7%,,32.9%,28.6%,45.6%,52%,,72.7%,
O=C(O)c1ccccc1C(=O)Nc1ccc(Cl)cc1,99.3%,118%,107%,106%,97.8%,91%,85%,94%,103%,68.6%,109%,104%,128%,94.5%,101%,98.6%,78.3%,,107%,
CN(C)CCC(O)(Cc1ccccc1)c1ccccc1 (stereo not drawn),100%,115%,111%,112%,106%,116%,106%,105%,,103%,114%,108%,117%,,103%,103%,111%,,107%,
COc1cc(C(=O)/C=C/c2c(-c3ccc(F)cc3)nc3ncccn23)cc(OC)c1OC,39.3%,63.4%,68.1%,21.6%,23.6%,-0.92% (active),61.1%,70.7%,31.8%,17.9%,50.7%,64.4%,13.6%,51%,56.4%,28.5%,47%,,,
O=C(CC12CC3CC(CC(C3)C1)C2)NCCOCCOCCOCCNC(=O)c1cc2c(o1)C(=O)c1ccccc1C2=O,-47.6% (active),-73.6% (active),-49.7% (active),-71.5% (active),27.6%,-45.6% (active),-41.2% (active),-5.36% (active),-95.6% (active),2.13% (active),-96.3% (active),-0.382% (active),-51.3% (active),-3.17% (active),-90.1% (active),-90.4% (active),-80.7% (active),-76.2% (active),,
C=C1C(=O)O[C@H]2[C@H]1CC/C(COC(=O)/C=C\C(=O)NCc1ccc(Cn3c(=O)sn(CCCC)c3=O)cc1)=C\CC[C@@]1(C)O[C@@H]21,-61.4% (active),-70.4% (active),-35.7% (active),-54.3% (active),-67.7% (active),-44.5% (active),0.708% (active),-76.8% (active),-95.5% (active),0.287% (active),-93.3% (active),-84.4% (active),,-64.4% (active),65.1%,-98.9% (active),-52.8% (active),,-51.2% (active),
Clc1ccc(-c2nc(NCCc3ccccc3)nc3c(NCCc4ccccc4)cnn23)cc1,50.8%,99.7%,85.3%,16.3%,97.7%,63%,9.98% (active),80%,84.5%,,96.8%,92.1%,94.7%,35.1%,56.4%,30.9%,71.5%,70%,,
COc1ccc(OC)c(C(=O)Nc2cccc(-c3cc(=O)c4ccccc4o3)c2)c1,92.8%,92.4%,89.1%,90%,93.7%,68.1%,88.8%,92.6%,88.1%,90.1%,83.3%,83.4%,,74.2%,88.6%,84.4%,100%,,104%,
CCCCn1c(=O)[nH]c(N)c(C(c2ccc(F)cc2)c2c(N)[nH]c(=O)n(CCCC)c2=O)c1=O,77.5%,77.7%,77.4%,51.6%,82.4%,51.6%,69%,,79.1%,52.9%,87.7%,62.9%,65.5%,54.1%,56.8%,75.3%,65.9%,,59.9%,74.8
C=C(C)[C@@H]1CC[C@]2(CNCCO)CC[C@]3(C)[C@H](CC[C@@H]4[C@@]5(C)CCC(N)[C@@](C)(CO)[C@@H]5CC[C@]43C)[C@@H]12 (stereo partly drawn),46.8%,94.1%,-53.7% (active),-56.4% (active),38.8%,-77.2% (active),-33.5% (active),-58.1% (active),10.3%,-63.2% (active),-84.2% (active),-68.4% (active),30.2%,10.1%,-19.6% (active),-80.5% (active),-87.1% (active),-77% (active),,
CC(C)n1nc(C#Cc2cccc3cc(-c4cccc(C(F)(F)F)c4)ncc23)c2c(N)ncnc21,78.6%,48.2%,59.7%,48.9%,78%,43.7%,44.4%,89%,89.4%,2.23% (active),93.1%,59.8%,81.7%,76%,91%,54.4%,82.7%,56.2%,,
O=C(NC1CCOCC1)c1ccc2c(c1)CN(c1ncc(Cc3cccc(-n4cccn4)c3)s1)CC2,57.7%,62%,104%,79.9%,44.9%,38.8%,76%,68.7%,88.2%,58.7%,64.1%,37.1%,73.7%,80.4%,62.5%,64.2%,62.6%,64%,,
